# The supplement of paper PMC9694430
# How the values were obtained:
# Test in all cases: thermal shift delta Tm vs DMSO control; higher = stronger stabilization (binding)
# Conditions in all cases: 12.5 µM; protein concentration 2 µM
# LOC_OS01G01410-cb001 = system: LOC_OS01G01410-cb001
# Summary of the method: (§1)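 Rice kinase domain constructs were expressed in E. coli, purified, and tested by differential scanning fluorimetry with compound added in DMSO. Each well of a 96-well plate held 19.5 μl of 2 μM kinase in 100 mM potassium phosphate pH 7.5, 150 mM NaCl, 10% glycerol and 5 × SYPRO Orange, and fluorescence was read from 25°C to 95°C at 0.05°C/s. The melting temperature shift is the mean of triplicates, taken against protein with DMSO alone after Boltzmann fitting.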
# LOC_OS01G02750-cb003 = system: LOC_OS01G02750-cb003
# Summary of the method: as §1
# LOC_OS01G10900-cb004 = system: LOC_OS01G10900-cb004
# Summary of the method: as §1
# LOC_OS01G13800-cb001 = system: LOC_OS01G13800-cb001
# Summary of the method: as §1
# LOC_OS01G14860-cb001 = system: LOC_OS01G14860-cb001
# Summary of the method: as §1
# LOC_OS01G21960-cb002 = system: LOC_OS01G21960-cb002
# Summary of the method: as §1
# LOC_OS01G39600-cb002 = system: LOC_OS01G39600-cb002
# Summary of the method: as §1
# LOC_OS01G48390-cb002 = system: LOC_OS01G48390-cb002
# Summary of the method: as §1
# LOC_OS01G51400-cb002 = system: LOC_OS01G51400-cb002
# Summary of the method: as §1
# LOC_OS01G52050-cb004 = system: T1, LOC_OS01G52050-cb004
# T1 sequence (whole entry): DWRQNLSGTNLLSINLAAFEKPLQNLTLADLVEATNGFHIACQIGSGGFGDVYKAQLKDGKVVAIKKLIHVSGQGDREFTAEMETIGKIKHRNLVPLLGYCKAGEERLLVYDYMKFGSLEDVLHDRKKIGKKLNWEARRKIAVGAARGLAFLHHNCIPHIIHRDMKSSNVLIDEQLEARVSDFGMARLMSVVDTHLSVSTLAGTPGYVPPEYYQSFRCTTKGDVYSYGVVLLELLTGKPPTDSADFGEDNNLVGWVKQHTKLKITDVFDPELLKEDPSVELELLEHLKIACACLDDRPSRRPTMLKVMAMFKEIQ
# Summary of the method: as §1
Structure (SMILES),thermal shift delta Tm (LOC_OS01G01410-cb001),thermal shift delta Tm (LOC_OS01G02750-cb003),thermal shift delta Tm (LOC_OS01G10900-cb004),thermal shift delta Tm (LOC_OS01G13800-cb001),thermal shift delta Tm (LOC_OS01G14860-cb001),thermal shift delta Tm (LOC_OS01G21960-cb002),thermal shift delta Tm (LOC_OS01G39600-cb002),thermal shift delta Tm (LOC_OS01G48390-cb002),thermal shift delta Tm (LOC_OS01G51400-cb002),thermal shift delta Tm (LOC_OS01G52050-cb004)
Cn1c2ccccc2c2c3c(c4c5ccccc5n(CCC#N)c4c21)CNC3=O,2.6 °C,2.74 °C,0.09 °C,1.15 °C,4.78 °C,2.78 °C,3.54 °C,1.96 °C,0.8 °C,3.9 °C
"CN1CCN(c2ccc3nc(-c4c(N)c5c(F)cccc5[nH]c4=O)[nH]c3c2)CC1 [Dovitinib (TKI-258, CHIR-258)]",6.03 °C,2.05 °C,2.59 °C,-0.2 °C,0.79 °C,2.56 °C,2.01 °C,1.63 °C,0.56 °C,3.72 °C
COc1ccc(-c2ccc3c(N4CCOC[C@@H]4C)nc(N4CCOC[C@@H]4C)nc3n2)cc1CO,0.54 °C,0.23 °C,0.08 °C,0.21 °C,0 °C,-0.12 °C,-0.26 °C,0.01 °C,-0.16 °C,0.06 °C
N#Cc1c(O)c2c(-c3ccc(-c4ccccc4O)cc3)csc2[nH]c1=O,0.93 °C,1.74 °C,0.92 °C,1.23 °C,0.8 °C,1.72 °C,0.7 °C,0.95 °C,0.44 °C,0.93 °C
CCc1cc(Nc2nccc(-c3c(-c4ccc(OC)c(C(=O)Nc5c(F)cccc5F)c4)nc4ccccn34)n2)c(OC)cc1N1CCC(N2CCN(S(C)(=O)=O)CC2)CC1,1.23 °C,-0.77 °C,0.34 °C,0.56 °C,0.33 °C,1.05 °C,1.04 °C,0.41 °C,0.3 °C,0.04 °C
COc1ncc(-c2cc(-c3ncc(CN4C[C@@H](C)O[C@@H](C)C4)o3)c3cn[nH]c3c2)cc1NS(C)(=O)=O,0.55 °C,3.05 °C,-0.41 °C,-0.09 °C,-0.11 °C,0.43 °C,0.15 °C,0.01 °C,0.34 °C,-0.19 °C
C=CC(=O)Nc1ccc2ncnc(Nc3cccc(Br)c3)c2c1,0.7 °C,-0.16 °C,-0.13 °C,-0.18 °C,0.1 °C,0.15 °C,-12.2 °C,0.59 °C,0.29 °C,0 °C
CC1(C)C=Cc2c(ccc3c2OC[C@@H](c2ccc(O)cc2O)C3)O1 [Glabridin],0.95 °C,3.18 °C,2.07 °C,0.08 °C,1.32 °C,1.14 °C,2.12 °C,1.81 °C,1.35 °C,4.83 °C
Cn1c(=O)c(F)c(Nc2ccc(I)cc2F)c2c(=O)n(C[C@@H](O)CO)cnc21,0.56 °C,-0.22 °C,0.49 °C,0.43 °C,0.33 °C,0.97 °C,0.25 °C,0.55 °C,0.57 °C,0.27 °C
